# RPL19A TOR yeast – RPL19A-GFP expression modulators in yeast, primary screen, cell-based, S. cerevisiae, multiplex flow cytometry, MLPCN. S. cerevisiae RPL19A-GFP strain, 3 h; active compounds read low. percent response vs DMSO, % at 10 µM. hit rate 0.3% among 330,000. AID 2025, 2009;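 active = percent response vs DMSO below 50%; inconclusive = fewer than 70 events counted for the yeast strain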;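 note: median channel GFP fluorescence of the barcoded RPL19A-GFP strain; ratio of sample median GFP to plate DMSO average so 100% = DMSO; lower means less RPL19A-GFP as with rapamycin TOR inhibition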
# AGP1 TOR yeast – modulators of AGP1-GFP expression in yeast TOR pathway, primary screen, cell-based, multiplex flow cytometry, S. cerevisiae, MLPCN library. 3 h; GFP as percent of DMSO wells. GFP response vs DMSO, % at 10 µM. hit rate 0.02% among 320,000. AID 2066, 2009;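 active = GFP response relative to DMSO above a set limit, near screen average plus 3 SD, cut at about 150% in these data; inconclusive = fewer than 70 cells counted for the yeast strain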;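 note: median GFP channel fluorescence of the gated AGP1 strain per well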
# VLA-4 inh – inhibition in human VLA-4 binding assay, primary screen, VLA-4 allosteric modulator project, MLPCN library, flow cytometry, VLA-4 expressing cells; Integrin alpha-4 (Homo sapiens), P13612; ligand binding flow cytometry; inhibition, % (about 7 µM as worked out from the volumes in the protocol); hit rate 0.2% among 330,000; in the data active = inhibition above about 50%
# Target sequence (P13612 whole entry, looked up): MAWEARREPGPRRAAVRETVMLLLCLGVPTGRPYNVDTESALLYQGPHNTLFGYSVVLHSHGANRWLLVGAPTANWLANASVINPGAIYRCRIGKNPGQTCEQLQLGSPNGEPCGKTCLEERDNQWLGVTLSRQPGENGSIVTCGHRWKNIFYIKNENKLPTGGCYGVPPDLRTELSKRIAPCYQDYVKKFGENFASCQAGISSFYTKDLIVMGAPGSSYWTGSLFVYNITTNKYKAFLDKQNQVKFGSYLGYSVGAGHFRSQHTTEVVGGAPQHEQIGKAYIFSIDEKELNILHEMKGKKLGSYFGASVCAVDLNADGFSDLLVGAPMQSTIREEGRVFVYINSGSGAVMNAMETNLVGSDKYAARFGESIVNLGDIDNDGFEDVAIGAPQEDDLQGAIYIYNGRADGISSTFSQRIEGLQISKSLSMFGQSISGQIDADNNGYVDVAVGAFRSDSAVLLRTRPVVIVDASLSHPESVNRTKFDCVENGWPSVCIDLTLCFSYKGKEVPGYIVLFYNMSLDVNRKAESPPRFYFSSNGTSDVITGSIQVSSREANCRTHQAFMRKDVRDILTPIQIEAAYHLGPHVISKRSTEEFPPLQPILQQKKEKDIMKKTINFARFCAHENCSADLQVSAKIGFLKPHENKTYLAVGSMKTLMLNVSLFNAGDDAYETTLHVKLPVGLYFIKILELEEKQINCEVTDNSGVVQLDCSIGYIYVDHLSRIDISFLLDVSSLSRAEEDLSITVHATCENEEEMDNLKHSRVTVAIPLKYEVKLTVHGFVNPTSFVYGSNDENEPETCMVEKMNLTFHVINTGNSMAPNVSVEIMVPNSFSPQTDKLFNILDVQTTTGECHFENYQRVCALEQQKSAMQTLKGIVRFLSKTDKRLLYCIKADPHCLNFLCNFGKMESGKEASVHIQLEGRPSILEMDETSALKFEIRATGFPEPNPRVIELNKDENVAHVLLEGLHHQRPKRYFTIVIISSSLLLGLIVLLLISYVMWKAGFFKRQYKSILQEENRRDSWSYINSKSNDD
# LAP4 TOR yeast – modulators of LAP4-GFP expression in yeast, primary screen, S. cerevisiae, multiplex flow cytometry, MLPCN library | 3 h; median GFP as percent of DMSO wells | GFP response vs DMSO, % at 10 µM | hit rate 0.34% among 320,000 | AID 2023, 2009;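 active = GFP response vs DMSO above a set limit, about the screen mean plus 3 SD, cut at about 150% in these data; inconclusive = under 70 cell events counted for the yeast strain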
# MEP2 TOR yeast – modulators of MEP2-GFP levels in yeast, primary screen, S. cerevisiae, multiplex flow cytometry, MLPCN library. S. cerevisiae MEP2-GFP strain, 3 h; 100% = DMSO control level. GFP response vs DMSO, % at 10 µM. hit rate 0.51% among 330,000;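 active = GFP response versus DMSO above a set limit, roughly screen mean plus 3 SD, cut at about 180% in these data; inconclusive = fewer than 70 cells counted for a yeast strain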;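 note: median GFP fluorescence of the barcode-gated MEP2-GFP cells per well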
# CIT2 TOR yeast – modulators of CIT2-GFP expression in yeast, primary screen, S. cerevisiae, GFP fusion, multiplex flow cytometry, MLPCN library. S. cerevisiae CIT2-GFP strain, 3 h; 100 means same as DMSO wells. GFP response vs DMSO, % at 10 µM. hit rate 0.065% among 320,000. AID 2029, 2009;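 active = GFP response relative to DMSO above a set limit, near the screen mean plus 3 SD, cut at about 150% in these data; inconclusive = Fewer than 70 cells measured for a yeast strain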;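 note: ratio of well median GFP fluorescence to mean of DMSO wells on the plate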
# VLA-4 allo CP – retest of VLA-4 allosteric modulators, confirmation, cell-based, cherry-picked plates, U937, HUTS-21 LIBS antibody; inhibition, % at 6.7 µM; AID 2813, 2010; U937 cells, HUTS-21 LIBS mAb binding, flow cytometry; LDV ligand present at threefold Kd; shares compounds with VLA-4 inh; hit rate 2% among 1,300; in the data active = inhibition above about 40%;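 note: 0% = ligand without compound and 100% = no ligand background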
# * hit, by the source's call; ? = inconclusive; . = no result shown. The list is not random: actives were taken first. Their share in the collection is about 1.1%.
SMILES,RPL19A TOR yeast,AGP1 TOR yeast,VLA-4 inh,LAP4 TOR yeast,MEP2 TOR yeast,CIT2 TOR yeast,VLA-4 allo CP
COc1ccccc1N1CCN(Cc2nc(-c3ccc(F)cc3)oc2C)CC1,99.3,97.5,51.6*,90.4,101.5,102.8,-6.7
CCCCOc1ccc(C(=O)N(Cc2ccco2)C2CCS(=O)(=O)C2)cc1 (centres undefined),100.8,99.9,4.6,100.9,107.9,102.7,.
O=C(O)c1ccc2c(c1)N(Cc1cccc(F)c1)C(=O)CS2,101.2,107.8,50.4*,108.2,102.8,99.6,-0.6
COC(=O)[C@]1(Cc2ccccc2)N[C@H](CN(C)C(=O)c2ccc(C(C)(C)C)cc2)[C@@H]2C(=O)N(Cc3ccccc3)C(=O)[C@@H]21,107.4,106.2,14.8,102.0,107.0,99.4,0.6
O=C1c2cccc3c2[C@H](CCC3)CN1[C@@H]1CN2CCC1CC2,97.3,89.0,1.3,103.5,90.0,98.4,.
O=C(N/N=C/C(Br)=C/c1ccccc1)C(O)c1ccccc1 (centres undefined),62.9,27.2,-8.8,96.8,120.6,?,.
Cc1c(C)c2c(OCC(=O)N[C@@H](Cc3ccccc3)C(=O)O)cc3c(c2oc1=O)CCC(C)(C)O3,100.5,97.2,64.3*,104.6,100.0,96.9,14.3
CCOC(=O)Nc1ccc2c(c1)N(C(=O)CCN1CCN3CCCC3C1)c1ccccc1CC2 (centres undefined),101.4,101.9,19.6,103.2,102.8,93.2,.
COC(=O)c1ccc(N2CCN(c3ccccc3)CC2)c(N)c1,106.0,108.2,45.1,98.7,107.8,100.0,2.1
CC1=CC(c2ccccc2)=Nc2ccc(C)cc2N1,97.4,97.6,66.3*,99.5,102.6,96.3,0.0
COc1cc(C2c3c(oc4ccccc4c3=O)C(=O)N2CCN2CCOCC2)cc(OC)c1OC (centres undefined),99.0,101.1,-4.0,103.2,104.7,99.8,.
CCn1c(C)cc(O)c(C(=O)Nc2cccc(Cl)c2)c1=O,106.1,106.2,5.3,108.4,109.8,106.1,.
COc1ccc(NC(=O)c2cccc3c2C(=O)c2ccc(-c4cnc(OC)nc4)cc2S3(=O)=O)cc1,92.3,92.2,1.0,85.8,87.0,85.5,.
Cc1ccc(S(=O)(=O)N2[C@@H](c3ccc(F)cc3)C(C(=O)O)=C[C@H]2CC2CCCC2)cc1,93.7,85.8,-24.5,82.9,89.7,92.9,-0.1
CCOc1ccc(NC(=O)c2cccc(NC3=NC4CS(=O)(=O)CC4S3)c2)cc1 (centres undefined),106.2,107.3,-7.6,102.6,102.2,101.3,.
COc1cccc(C2CC(=O)C3=C(C2)Nc2ccccc2N(C(=O)CCC(=O)O)C3c2ccc(F)cc2)c1 (centres undefined),99.4,106.2,6.0,113.7,96.3,97.7,.
O=C(CCO)c1ccc(O)cc1,101.8,105.0,46.5,108.2,109.4,100.8,.
Cc1nc(N2CCN(C(=O)c3ccco3)CC2)nc2c1C(=O)CC(C)C2 (centres undefined),100.3,99.5,10.2,97.4,104.6,98.1,.
O=C(Nc1ccc(Br)cc1)Nc1ccccc1Cl,100.3,91.8,6.3,91.0,111.9,100.4,-0.2
CC1CCCCN1CC(O)COCc1ccc(Cl)cc1 (centres undefined),?,?,20.6,?,?,?,.
Cc1cccc2c(CCNC(=O)c3ccc([N+](=O)[O-])cc3)c[nH]c12,.,.,68.1*,.,.,.,17.6
O=C(O)c1cc(-c2ccc(Cl)c(Cl)c2)n(-c2ccccc2)n1,105.2,98.2,47.4,100.7,113.9,100.0,-7.7
CCN(C[C@H]1N[C@@](C)(C(=O)OC)[C@H]2C(=O)N(Cc3ccccc3)C(=O)[C@@H]12)C(=O)C1CCCCC1,97.7,93.4,-4.4,93.1,94.8,84.4,.
Cc1cccc(NC(=O)C2CCN(C(=O)c3ccc(Cl)cc3)CC2)n1,100.5,109.0,1.4,102.9,102.5,96.5,-1.6
COc1ccc(C(=O)N2CCC(C(=O)Nc3ccccc3C)CC2)cc1OC,98.5,100.3,0.2,99.0,97.7,96.7,.
SMILES,RPL19A TOR yeast,AGP1 TOR yeast,VLA-4 inh,LAP4 TOR yeast,MEP2 TOR yeast,CIT2 TOR yeast,VLA-4 allo CP
Cc1ccc(S(=O)(=O)NCC(=O)OCC(=O)N(CCC#N)c2ccccc2)cc1,102.9,108.5,0.7,103.6,107.2,105.0,.
CCOC(=O)N1CCN(C(=O)c2ccc3c(c2)NC(=O)/C(=C\c2cccc(C)c2)S3)CC1,98.5,99.0,-102.7,100.7,96.4,94.0,.
O=C(COC(=O)c1c(F)cccc1Cl)NC1CCCC1,104.5,100.4,-18.3,101.0,107.2,106.6,.
CCN(C[C@H]1N[C@@](Cc2ccccc2)(C(=O)OC)[C@H]2C(=O)N(Cc3ccccc3)C(=O)[C@@H]12)C(=O)COc1ccccc1,101.0,102.1,55.6*,96.3,103.7,102.2,2.9
Cc1ccccc1-n1c(SCC(=O)N2CCN(c3ccccc3)CC2)nnc1-c1ccncc1,95.6,97.1,50.4*,96.5,91.1,94.5,2.6
O=C(CCNS(=O)(=O)c1ccccc1)NNC(=O)COc1ccccc1F,100.5,99.9,2.5,101.8,100.1,99.2,.
Cc1ccc(C(=O)CN2C(=O)NC3(CCCCCC3)C2=O)c(C)c1,96.9,104.2,10.9,96.8,96.0,99.9,.
CCOC(=O)c1c(N2C(=O)C=CC2=O)sc(C)c1C,67.0,67.4,50.3*,132.5,107.6,68.4,32.0
O=C(NCCCN1CCc2ccccc2C1)C1CCN(S(=O)(=O)N2CCC3(CC2)OCCO3)CC1,104.4,103.5,15.7,96.5,96.2,95.5,.
Cc1ccc(CCNS(=O)(=O)c2ccc3c(c2)C(C)(C)C(=O)N3C)cc1,96.5,103.9,-24.0,103.5,99.9,111.0,.
N=c1sccn1CC(=O)NCCc1ccc(Cl)cc1Cl,91.4,101.2,95.0*,87.0,110.2,109.8,-8.6
COc1cccc(-c2cc(=O)c3cc(NC(=O)c4ccc(Cl)cc4)ccc3[nH]2)c1,88.1,78.7,50.1*,121.1,90.5,85.7,-2.1
CCN(CC)C(=O)c1cc(-c2ccc3c(c2)OCO3)on1,99.2,96.8,55.2*,102.2,96.0,93.2,-5.5

# Compound activity deposited in PubChem BioAssay by NMMLSC.
